Results filed as inconclusive are left out. Entries that show only a call come without a potency. Calls of active or inactive are those of the source. Calls come from the whole dose curve; as a rule, active = well fitted inhibition curve with a large enough effect; inconclusive = small, poorly fitted or top-dose-only effect, or effect the other way; inactive = flat fitted curve, though single readings scatter.
What follows are compounds tested against Ubiquitin carboxyl-terminal hydrolase 2 (Homo sapiens) (UniProt O75604) (assay: Confirmation Assay for Inhibitors of Ubiquitin-specific Protease USP2a Using CHOP2 as the Reporter). Settings: USP2 core, Ub-CHOP2 coupled reporter fluorescence; series mostly up to 38.3 µM.
In short: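 USP2 core (10 nM final) was preincubated with compound for 30 min at RT in Tris-HCl pH 8.0, CaCl2, beta-mercaptoethanol, CHAPS. Ub-CHOP2 and reporter substrate (25 nM final each) were added, and fluorescence (Ex 485/Em 531 nm) was read after 60 min.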
Note: nearly all actives have a fitted effect of over 55% in size.
Potency is the fitted concentration of half-maximal effect.

Sequence of Ubiquitin carboxyl-terminal hydrolase 2 (Homo sapiens) (O75604 whole entry, looked up): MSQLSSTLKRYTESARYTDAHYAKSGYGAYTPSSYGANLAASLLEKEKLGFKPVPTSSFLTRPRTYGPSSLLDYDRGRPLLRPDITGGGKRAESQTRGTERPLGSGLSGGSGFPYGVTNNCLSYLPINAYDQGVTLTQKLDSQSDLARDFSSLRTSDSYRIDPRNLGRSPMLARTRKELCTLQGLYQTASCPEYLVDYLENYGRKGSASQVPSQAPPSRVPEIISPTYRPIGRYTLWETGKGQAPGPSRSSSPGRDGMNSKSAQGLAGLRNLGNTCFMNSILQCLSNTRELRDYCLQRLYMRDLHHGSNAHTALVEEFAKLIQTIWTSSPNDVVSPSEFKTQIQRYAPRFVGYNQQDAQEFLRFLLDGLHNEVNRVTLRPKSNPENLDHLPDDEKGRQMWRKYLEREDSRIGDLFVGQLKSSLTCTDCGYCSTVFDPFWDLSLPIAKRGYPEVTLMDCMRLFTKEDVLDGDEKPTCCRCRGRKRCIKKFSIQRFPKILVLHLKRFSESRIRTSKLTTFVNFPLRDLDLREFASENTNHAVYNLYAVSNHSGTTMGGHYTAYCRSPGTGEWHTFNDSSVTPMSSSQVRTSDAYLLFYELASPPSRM

Row | Compound | Potency
1 | Cc1cc(NC(=O)CN2C(=O)NC3(CCCCC3C)C2=O)no1 (centres undefined) | inactive
2 | COc1ccc(NC(=S)NC(=O)/C=C/c2ccco2)cc1 | inactive
3 | O=C(N/N=C/C=C/c1ccccc1)c1ccncc1 | inactive
4 | Cc1sc2nc(CN3CCN(c4ccc(O)cc4)CC3)[nH]c(=O)c2c1C | inactive
5 | O=C(O)c1cc(N2N=C(C(F)(F)F)/C(=C/C=C/c3ccco3)C2=O)ccc1Cl | 5.85 µM (active)
6 | O=S(=O)(c1ccccc1)N(CC1CO1)c1cc(Cl)ccc1Cl (centres undefined) | inactive
7 | CC1=NN(C(=O)c2csc(C)c2C)C(O)(C(F)(F)F)C1 (centres undefined) | inactive
8 | NS(=O)(=O)c1ccc(N=Nc2c(O)c(C(=O)O)cc3ccccc23)cc1 | 13.1 µM (active)
9 | Cn1nnnc1Sc1ncnc2scc(-c3ccc4c(c3)OCO4)c12 | inactive
10 | C=CCn1c(O)c(C(CC)=NCCN2CCOCC2)c(=O)[nH]c1=O | inactive
11 | Cc1noc(C)c1NC(=O)Nc1ccc2c(c1)C(=O)N([C@H](C)CO)C[C@H](C)[C@@H](CN(C)S(=O)(=O)c1ccccc1)O2 | inactive
12 | O=C(CCNc1cccc(Cl)c1)c1ccco1 | inactive
13 | C#CCOCCOCCOCCNc1nc(N2CCN(C(=O)CCCCCCCCCCNC(=O)[C@H](CCCCN)n3cc(CCO)nn3)CC2)nc(N2CCN(C(=O)CCCCCCCCCCNC(=O)[C@H](CCCCN)n3cc(C[C@@H](C)CC)nn3)CC2)n1 | 8.26 µM (active)
14 | O=C(CN1CCOCC1)Nc1ccc(C2CCCCC2)cc1 | inactive
15 | CCOc1ccccc1C(=O)NC1CC2CCCC(C1)N2C1CC1 (centres undefined) | inactive
16 | CCc1c(O)nc(SCC(=O)Nc2ccccc2OC)[nH]c1=O | inactive
17 | O=C(/C=C/c1ccc(Cl)c([N+](=O)[O-])c1)Nc1ccc(N2CCCC2)cc1 | inactive
18 | CCOC(=O)Nc1ccc(S(=O)(=O)Nc2cc(C)nc(C)n2)cc1 | inactive
19 | O=C(O)C(Cc1ccccc1)N1C(=O)/C(=C/C=C/c2ccco2)SC1=S (centres undefined) | 7.36 µM (active)
20 | CS(=O)(=O)c1nc(-c2ccc(Br)cc2)cc(-c2ccccc2)c1C#N | inactive

Row | Compound | Potency
21 | O=C(NCCOC(=O)c1ccccc1C(=O)OCCNC(=O)c1cccnc1)c1cccnc1 | inactive
22 | CC1CCCCN1CCNC(=O)c1cnn2ccccc12 (centres undefined) | inactive
23 | Cc1cc(C(=O)CSc2nnc(Nc3ccccc3F)s2)c(C)n1CC1CCCO1 (centres undefined) | inactive
24 | COC(=O)CC1Oc2ccc(C)cc2NC1=O (centres undefined) | inactive
25 | O=C(/C=N/O)NCc1cccnc1 | inactive
26 | COC(=O)CSc1nc2c(c(-c3ccco3)c1C#N)CCCC2 | inactive
27 | O=C(Nc1ccc(Oc2ccc(Cl)cc2)cc1)c1ncn[nH]1 | inactive
28 | C#CCOCCOCCOCCNc1nc(N2CCN(C(=O)CCCCCCCCCCNC(=O)[C@H](CO)n3cc(CCCSC)nn3)CC2)nc(N2CCN(C(=O)CCCCCCCCCCNC(=O)[C@H](CCCN=C(N)N)n3cc(C[C@@H](C)CC)nn3)CC2)n1 | 18.5 µM (active)
29 | CCOC(=O)C1CCN(C(=O)COC(=O)c2c(C)c(CC)nc3ccccc23)CC1 | inactive
30 | Cc1cc(C)c2c(N=CN(C)C)c(C(=O)N3CCN(c4ncccn4)CC3)sc2n1 | inactive
31 | COc1ccc(-n2c(=S)[nH]c3cc(C(=O)NCc4ccc(F)cc4)ccc3c2=O)c(OC)c1 | inactive
32 | CC[C@]12c3[nH]c4cc(-c5ccco5)ccc4c3CCN1C(=O)[C@@H](CC(=O)NC/C=C(\C)CCC=C(C)C)C[C@@H]2C(=O)N1CCN(C(=O)C2CC2)CC1 | inactive
33 | Cc1c2c(=O)n(-c3nc4ccccc4s3)nc-2cc(O)n1Cc1ccccc1 | inactive
34 | N#Cc1c(Nc2ccc(Cl)cc2)s[nH]c1=O | inactive
35 | CCCCC1NC(C(=O)O)CS1 (centres undefined) | inactive
36 | COc1ccc(S(=O)(=O)N2CCCCC2)cc1NC(=O)Cc1c[nH]c2ccccc12 | inactive
37 | Cc1ccccc1[C@@H]1C(C#N)=C(N)S[C@H]1C(=O)c1ccccc1 | inactive
38 | C[C@H](CO)N1C[C@H](C)[C@@H](CN(C)S(=O)(=O)c2ccc(Cl)cc2)Oc2ccc(NS(=O)(=O)c3ccccc3)cc2CC1=O | inactive
39 | COC(=O)C1CCN(C(=O)c2cc(-c3ccco3)nc3ccccc23)CC1 | 13.1 µM (active)
